Source: PubChem BioAssay
Hits are enriched below; roughly 3.5% of the tested compounds scored in any of these assays.
mHTT CaM bind: disrupts binding of mutant huntingtin to calmodulin; AlphaScreen His-mHTT/GST-CaM binding, luminescence; P42858; inhibition, % at 15 µM; hit rate 3.6% among 190,000;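 note: 0% = both proteins with DMSO and 100% = one protein alone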
Pf apPOL block: Pf-apPOL DNA polymerase inhibition; inhibition, % at 10 µM; hit rate 0.25% among 210,000; AID 1794808; Recombinant Pf-apPOL, molecular beacon fluorescence, 1.5 h
Numbers without * were called inactive; . = no result given. Cut-off read from the data, not from the text of the source: active = inhibition above about 50%; inactive = the rest.

SMILES	mHTT CaM bind	Pf apPOL block
O=C(Cc1ccc(Cl)cc1)NCCOc1ccc(-c2cccs2)nn1	-6	-1
Cn1cc(C(=O)Nc2ccc3c(c2)CCC3)c2ccccc2c1=O	50*	2
CN1C(=O)c2cccnc2Sc2cc(NC(=O)C(C)(C)C)ccc21	1	2
Cc1cc(C)c(S(=O)(=O)n2cnc3ccccc32)c(C)c1	-4	-2
Cc1nc(C2CCCN(Cc3ccc(Br)o3)C2)n[nH]1 (configuration not stated)	50*	-10
CCCC(=O)NC(c1ccccc1)c1ccccc1	-11	3
CC1=C(C#N)C(c2cccnc2)C2=C(CC(c3ccc(Cl)cc3)CC2=O)N1 (configuration not stated)	-4	1
CCCN1C(=O)/C(=C\c2nc3ccccc3c(=O)n2-c2ccccc2OC)c2ccccc21	56*	1
COc1ccc(/C=C2/N=C(C(C)(C)C)OC2=O)cc1OC	8	-1
CCC(=O)N1CCN(c2nc(C)nc(CC)c2Cc2cccc(C)c2)CC1	1	-4
CC(C)n1c(=O)c(N2CCN(C(=O)c3cc(-c4ccccc4)n[nH]3)CC2)nc2ccncc21	50*	4
O=C(c1ccccc1F)N1CCC(CCOc2ccc(F)cc2)CC1	15	2
COc1ccc(C)cc1NC(=O)N1CCC2(CC1)Nc1ccccc1-n1cccc12	36	2
CN(C)CCNC(=O)CN1C(=O)/C(=C/c2ccc(Cl)cc2)Sc2ccccc21	20	5
COc1ccc(Cl)cc1S(=O)(=O)NCC(c1ccc2c(c1)CCN2C)N(C)C (configuration not stated)	69*	-10
COc1cc(C2C3=C(CCCC3=O)Nc3ccc4ncccc4c32)ccc1OCc1ccccc1 (configuration not stated)	100*	-1
Fc1ccc(CN2CCc3nc(N4CCN(c5ccc(F)cc5)CC4)ncc3C2)cc1	0	-6
Cc1cccc(N=Cc2cc3c(cc2[N+](=O)[O-])OCO3)c1C	89*	0
O=C(c1cc2nc(C3CC3)cc(C(F)F)n2n1)N1CCCC1c1cccc(F)c1 (configuration not stated)	22	-7
COc1ccc(/C=C2\C=C(c3ccccc3)N(c3ccccc3O)C2=O)cc1	76*	3
O=[N+]([O-])C(=C1SCCS1)C(SCc1ccccc1)=C(Cl)Cl	44	-9
Cc1ccnc(Nc2nc(CC(=O)NCc3ccco3)cs2)c1	68*	16
O=C(NCC(O)Cc1ccccc1)c1cccc(Cl)c1 (configuration not stated)	-12	-6
COc1ccc(NC(=O)c2ccc(N(Cc3ccc(Cl)cc3)S(C)(=O)=O)cc2)cc1OC	38	-2
O=C(COc1ccccc1[N+](=O)[O-])Nc1cc(C(=O)O)cc(C(=O)O)c1	-6	1
SMILES	mHTT CaM bind	Pf apPOL block
CCc1ccc(C2=Cc3ccccc3C(CC(=O)C3CC3)N2c2ccc(-c3cncnc3)cc2)cc1 (configuration not stated)	100*	-2
O=C(Nc1ccccc1F)C1CCCN(c2nccc3sccc23)C1 (configuration not stated)	-2	-4
Cc1ccc2nc3c(cc(C(=O)NCc4cccnc4)c(=N)n3Cc3ccco3)c(=O)n2c1	1	4
CCN1c2cc(C)ccc2-n2cccc2C12CCN(C(=O)NCc1ccccc1)CC2	81*	-1
O=C1C[C@H]2C=CCc3cccc(c32)CN1Cc1ccc(Br)cc1	12	-8
OCCOCCNc1ncnc2c1c(-c1ccccc1)cn2-c1cccc(Cl)c1	54*	-13
COCCn1cc2c3c(cccc31)CN(C(=O)Nc1cc(Cl)ccc1C)CC2	11	0
CC(C)(C)c1ccc(OCC(=O)Nc2ccc3oc(-c4ccncc4)nc3c2)cc1	3	68*
CC(=O)N(CN1C(=O)c2ccc([N+](=O)[O-])cc2C1=O)c1ccc(Oc2ccc(Cl)cc2)cc1	3	92*
Nc1ccccc1C(=O)NNC(=O)c1ccc(Cl)cc1	.	7
Cc1cc(=O)n(C(NC(=O)c2ccccc2)C(=O)c2ccccc2)cn1 (configuration not stated)	-3	-2
